The nature of assay [1]: Nuclear factor erythroid 2-related factor 2/antioxidant responsive element (Nrf2/ARE) small molecule agonists: qHTS cell viability counter screen in human keratinocytes (AID 1919968; active means well fitted curve in the direction sought with a large enough effect in the repeat runs; an effect the other way counts as inactive or inconclusive; further: nearly all actives have a fitted effect of over 55% in size). An outline of the steps:
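After a 5 h attachment period, ARE-reporter keratinocytes were dosed with compounds in DMSO and then cultured 23 h at 37 C. Cell viability came from CellTiter-Fluor signal read after a further 1 h.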
For orientation: Quantitative high-throughput screening tests each substance at several concentrations.

The nature of assay [2]: Nuclear factor erythroid 2-related factor 2/antioxidant responsive element (Nrf2/ARE) small molecule agonists: luciferase reporter gene qHTS assay in human keratinocytes (AID 1919969; further: nearly all actives have a fitted effect of over 35% in size). (In general: A reporter such as luciferase makes a cellular process visible.)
The target of assay [3] is Gonadotropin-releasing hormone receptor (Homo sapiens) (UniProt P30968). Description: Human gonadotropin-releasing hormone receptor (GnRHR) small molecule agonists, calcium flux assay in GnRHR-HEK293 cells (AID 1920063). Further: nearly all actives have a fitted effect of over 35% in size. The gist of the method:
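We seeded human GnRHR-expressing HEK293 cells for 18 hours, loaded them with calcium dye for an hour at 37 C, added test compounds, and recorded fluorescence intensity kinetically for three minutes.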

For assay [4], the target named is KiSS-1 receptor (Homo sapiens) (UniProt Q969F8). Description: Human kisspeptin (KISS1R) small molecule agonists, calcium flux assay in KISS1R-HEK293 cells (AID 1920064; active means well fitted curve in the direction sought with a large enough effect in the repeat runs; an effect the other way counts as inactive or inconclusive). An outline of the steps:
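Kinetic calcium assay, 1 s sampling over 3 min at Ex/Em 480/540, in HEK293 cells engineered with human KISS1R; compounds delivered in DMSO after 1 h dye loading.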
A general note: Calcium assays in cells follow changes in intracellular calcium, usually with a dye or a luminescent sensor.

The nature of assay [5]: G protein-coupled receptor (GPCR) small molecule agonists, calcium flux assay: HEK293 wild type cell line counter screen (AID 1920065). An outline of the steps: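 Calcium-sensitive dye, loaded 1 h at 37 C into cells cultured 18 h, reports compound-evoked calcium release as fluorescence (Ex/Em 480/540), measured over 3 min. Agonist mode; 15-point titrations, triplicate.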

Assay [6] is described as follows: p53 small molecule agonists, cell-based qHTS assay with human liver microsomes (AID 1963577). An outline of the steps:
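p53RE-bla reporter cells were pre-incubated 5 h at 37 C, then treated with compounds plus human liver microsomes (0.5 mg/mL final) and NADPH (0.5 mg/mL final) for 16 h at 37 C. Beta-lactamase activity was read by LiveBLAzer fluorescence after 2 h at room temperature.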

A short description of assay [7]: p53 small molecule agonists, cell-based qHTS assay with rat liver microsomes (AID 1963578). The gist of the method:
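p53RE-bla cells were exposed to compounds together with rat liver microsomes (0.5 mg/mL final) and NADPH (0.5 mg/mL final) for 16 h at 37 C, then read by LiveBLAzer beta-lactamase fluorescence after 2 h at room temperature.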

Assay [8] can be described thus: p53 small molecule agonists, cell-based qHTS assay with human liver microsomes: qHTS cell viability counter screen (AID 1963579). Further: nearly all actives have a fitted effect of over 45% in size. The gist of the method: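 p53RE-bla cells (4,000/well) were pre-incubated 5 h at 37 C, then given compounds in DMSO plus human liver microsomes (0.5 mg/mL final) and NADPH (0.5 mg/mL final) for 16 h at 37 C. Viability was read by CellTiter-Glo luminescence.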

Assay [9] in a line: p53 small molecule agonists, cell-based qHTS assay with rat liver microsomes: qHTS cell viability counter screen (AID 1963580). Further: nearly all actives have a fitted effect of over 45% in size. An outline of the steps: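 p53RE-bla HCT-116 cells were exposed 16 h at 37 C to compounds with rat liver microsomes (0.5 mg/mL) and NADPH (0.5 mg/mL). Viability was measured in the same wells as ATP content by CellTiter-Glo luminescence.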
The nature of assay [10]: p53 small molecule agonists, cell-based qHTS assay: qHTS cell viability counter screen (AID 1963581). Further: nearly all actives have a fitted effect of over 45% in size. The gist of the method: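 Following 5 h attachment, HCT-116 p53RE-bla cells took up compound for 16 h at 37 C; the reporter was read with B/G FRET substrate (2 h RT), and viability then via CellTiter-Glo ATP luminescence.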
The nature of assay [11]: p53 small molecule agonists, cell-based qHTS assay (AID 1963582; active means well fitted activation curve with a large enough effect in the signal ratio in the repeat runs, not every such curve was filed as active; the % refers to the signal ratio; further: potency means the concentration at half of the fitted maximal effect). An outline of the steps: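 In this cell-based concentration-response screen, a p53 response element drives beta-lactamase; cells received DMSO-borne compounds after 5 h culture and were incubated a further 16 h before FRET substrate development.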
Assay [12] is described as follows: cAMP Responsive Elements (CRE) small molecule agonists, cell-based qHTS assay (AID 1963590). An outline of the steps: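 A CRE-responsive beta-lactamase reporter in HEK 293T cells was used. Treatment ran 3 h at 37 C; detection used LiveBLAzer B/G FRET substrate for 2 h at room temperature.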
The nature of assay [13]: cAMP Responsive Elements (CRE) small molecule antagonists, cell-based qHTS assay (AID 1963591; active means well fitted inhibition curve with a large enough effect in the signal ratio in the repeat runs, not every such curve was filed as active; the % refers to the signal ratio). The gist of the method: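 HEK293T cells carrying a CRE-driven beta-lactamase reporter receive compound and NKH477 (0.25 uM final) for 3 h. Fluorescence from LiveBLAzer B/G FRET substrate is read after 2 h at room temperature.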
Assay [14] concerns the target Beta-2 adrenergic receptor (Homo sapiens) (UniProt P07550). Description: Adrenergic beta2 receptor (ADRB2) small molecule antagonists, cell-based qHTS assay (AID 1963592). Further: series mostly up to about 92 µM; nearly all actives have a fitted effect of over 50% in size. The gist of the method:
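Cells (CHO, stable ADRB2 overexpression) incubated 18-20hr at 37C; compounds added from DMSO; agonist mix (1nM isoproterenol, 100uM IBMX, 25uM Ro-20-1724) added; 0.5hr RT; d2-cAMP and anti-cAMP-cryptate added; 1hr RT; 665/615 nm read.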

The target is the same in assay [15]. Briefly: Adrenergic beta2 receptor (ADRB2) small molecule agonists, cell-based qHTS assay (AID 1963593).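 Further: CHO cells stably overexpressing human ADRB2.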 An outline of the steps:
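CHO cells stably over-expressing ADRB2 were plated overnight at 37C, then dosed with compounds plus a stimulation mix containing 100uM IBMX and 25uM Ro-20-1724 for 0.5hr at room temperature. cAMP was measured by HTRF competition, 1hr.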

Assay [16] concerns the target D(2) dopamine receptor (Homo sapiens) (UniProt P14416). Briefly: Dopamine D2 receptor (DRD2) small molecule agonists, cell-based qHTS assay (AID 1963594). Further: nearly all actives have a fitted effect of over 35% in size. Further: potency means the concentration at half of the fitted maximal effect. The gist of the method:
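HEK293 cells stably expressing human DRD2, pre-treated with PDE inhibitor Ro20-1724 (0.1 mM final) and compound 10 min at room temperature, then stimulated with NKH477 (200nM […]) for 30 min. cAMP read by HTRF (665/620 nm).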

For assay [17] the target is unchanged. Description: Dopamine D2 receptor (DRD2) small molecule antagonists, cell-based qHTS assay (AID 1963595; active means well fitted inhibition curve with a large enough effect in the signal ratio in the repeat runs, with a control signal flat; the % refers to the signal ratio). The gist of the method:
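Cells were plated and grown for 24 h at 37 °C. Ro20-1724 (0.1 mM final) went in first, then compound for 10 min. NKH477 (200 nM) with quinpirole (12 nM) followed for 30 min at RT, then HTRF detection reagents for 1 h.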

Assay [18] addresses Muscarinic acetylcholine receptor M1 (Homo sapiens) (UniProt P11229). Briefly: Cholinergic receptor muscarinic 1 (CHRM1) small molecule agonists, cell-based qHTS assay (AID 1963589). Further: nearly all actives have a fitted effect of over 35% in size. The gist of the method: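 Measures agonist-induced intracellular calcium rise. Stable human CHRM1 CHO line, 1 h dye load at 37 C, compounds from DMSO, kinetic fluorescence read.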

Unmarked numbers belong to inactive results. Results filed as inconclusive are left out. Activity calls are given as the source filed them. Unless noted, the call rests on the fitted dose curve.

D(2) dopamine receptor (Homo sapiens), sequence (P14416 whole entry, looked up): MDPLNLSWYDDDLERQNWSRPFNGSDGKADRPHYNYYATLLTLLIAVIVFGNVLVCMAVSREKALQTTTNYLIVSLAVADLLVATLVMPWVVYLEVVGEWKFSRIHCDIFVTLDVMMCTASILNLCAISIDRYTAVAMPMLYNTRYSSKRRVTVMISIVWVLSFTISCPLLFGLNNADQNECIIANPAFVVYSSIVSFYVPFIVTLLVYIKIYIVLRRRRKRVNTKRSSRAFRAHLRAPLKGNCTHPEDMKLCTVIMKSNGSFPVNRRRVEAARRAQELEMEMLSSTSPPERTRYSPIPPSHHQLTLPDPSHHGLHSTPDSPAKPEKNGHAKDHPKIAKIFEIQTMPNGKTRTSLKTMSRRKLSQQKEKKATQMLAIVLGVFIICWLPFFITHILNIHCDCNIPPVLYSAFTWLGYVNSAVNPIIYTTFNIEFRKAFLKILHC
Gonadotropin-releasing hormone receptor (Homo sapiens), sequence (P30968 whole entry, looked up): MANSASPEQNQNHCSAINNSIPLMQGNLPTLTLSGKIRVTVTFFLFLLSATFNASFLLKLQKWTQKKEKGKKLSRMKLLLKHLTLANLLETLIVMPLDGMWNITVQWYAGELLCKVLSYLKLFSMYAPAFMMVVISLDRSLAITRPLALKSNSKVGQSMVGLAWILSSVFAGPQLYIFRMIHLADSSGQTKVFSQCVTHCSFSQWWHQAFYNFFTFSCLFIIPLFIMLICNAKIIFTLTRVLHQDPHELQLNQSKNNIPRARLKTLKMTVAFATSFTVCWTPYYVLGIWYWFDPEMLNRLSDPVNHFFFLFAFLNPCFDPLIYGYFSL
Beta-2 adrenergic receptor (Homo sapiens), sequence (P07550 whole entry, looked up): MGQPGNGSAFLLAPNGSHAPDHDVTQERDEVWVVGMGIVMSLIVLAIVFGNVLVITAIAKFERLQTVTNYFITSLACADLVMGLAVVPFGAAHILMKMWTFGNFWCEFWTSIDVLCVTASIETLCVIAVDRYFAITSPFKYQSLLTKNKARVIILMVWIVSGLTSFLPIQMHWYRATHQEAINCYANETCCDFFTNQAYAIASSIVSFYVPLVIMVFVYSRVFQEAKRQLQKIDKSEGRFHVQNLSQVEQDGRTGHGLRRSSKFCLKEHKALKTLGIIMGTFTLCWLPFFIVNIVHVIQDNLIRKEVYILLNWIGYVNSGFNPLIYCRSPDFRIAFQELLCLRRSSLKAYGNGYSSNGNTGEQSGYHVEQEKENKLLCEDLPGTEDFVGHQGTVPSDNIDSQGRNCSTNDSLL
KiSS-1 receptor (Homo sapiens), sequence (Q969F8 whole entry, looked up): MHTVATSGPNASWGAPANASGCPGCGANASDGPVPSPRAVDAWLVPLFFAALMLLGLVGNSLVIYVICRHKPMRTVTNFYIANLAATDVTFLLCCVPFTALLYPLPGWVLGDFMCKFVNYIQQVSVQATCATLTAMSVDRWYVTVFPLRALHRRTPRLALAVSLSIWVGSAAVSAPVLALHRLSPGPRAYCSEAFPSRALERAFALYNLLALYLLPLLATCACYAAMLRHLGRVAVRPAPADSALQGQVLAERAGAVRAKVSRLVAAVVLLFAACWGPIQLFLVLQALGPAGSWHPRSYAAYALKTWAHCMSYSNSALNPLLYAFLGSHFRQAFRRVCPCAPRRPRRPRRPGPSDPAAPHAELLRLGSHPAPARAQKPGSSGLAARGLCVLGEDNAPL
Muscarinic acetylcholine receptor M1 (Homo sapiens), sequence (P11229 whole entry, looked up): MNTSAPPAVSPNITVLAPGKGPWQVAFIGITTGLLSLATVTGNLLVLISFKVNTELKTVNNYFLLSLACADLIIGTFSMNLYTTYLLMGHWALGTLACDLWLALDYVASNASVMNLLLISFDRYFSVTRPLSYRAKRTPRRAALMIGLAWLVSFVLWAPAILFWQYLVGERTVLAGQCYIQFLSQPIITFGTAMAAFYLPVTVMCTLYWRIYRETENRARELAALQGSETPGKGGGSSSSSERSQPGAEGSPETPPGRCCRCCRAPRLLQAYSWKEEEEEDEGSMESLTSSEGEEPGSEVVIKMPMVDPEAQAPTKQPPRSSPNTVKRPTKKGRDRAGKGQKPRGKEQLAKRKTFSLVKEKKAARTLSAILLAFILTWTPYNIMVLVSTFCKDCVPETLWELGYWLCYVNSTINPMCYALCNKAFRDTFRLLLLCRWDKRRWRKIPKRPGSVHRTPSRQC

On to `CC[C@H]1OC(=O)[C@H](C)[C@@H](O[C@H]2C[C@@](C)(OC)[C@@H](O)[C@H](C)O2)[C@H](C)[C@@H](O[C@@H]2O[C@H](C)C[C@H](N(C)C)[C@H]2O)[C@](C)(OC)C[C@@H](C)C(=O)[C@H](C)[C@@H](O)[C@]1(C)O`, for which the Potency entry in assay [1], in assay [2], in assay [3], in assay [6], in assay [7] and in assay [8] was “inactive” each time. For the same compound, the Potency result in [9], in assay [10], in assay [11], in assay [12], in assay [13] and in assay [14] was “inactive” throughout. The Potency result in [15], in assay [16] and in assay [17] was “inactive” throughout. The outcome in assay [4] and in [5] was inactive.

`C[C@H]1O[C@@H](n2cc(F)c(=O)[nH]c2=O)[C@H](O)[C@@H]1O`: the Potency result in assay [1], in assay [2], in assay [3], in assay [6], in assay [7] and in assay [8] was “inactive” in each case. For the same compound, the Potency result in assay [9], in [10], in [12], in [13], in [14] and in [15] was “inactive” throughout. Further, the Potency result in [16] and in assay [17] was “inactive” throughout. Further, the result in assay [4] and in assay [5] was inactive. The Potency in assay [11] is 15.8 µM (active).

With `N#Cc1c(F)cccc1F`, the Potency entry in [1], in assay [2], in assay [3], in assay [6], in assay [7] and in assay [8] was “inactive” in each case. For the same compound, the Potency result in [9], in assay [10], in [11], in assay [18], in [12] and in [13] was “inactive” throughout. Moreover, the Potency entry in [14], in assay [15], in assay [16] and in assay [17] was “inactive” in each case. In addition, the outcome in assay [4] and in [5] was inactive.

With `Nc1nc2c(ncn2COC(CO)CO)c(=O)[nH]1`, the Potency entry in assay [1], in assay [2], in assay [3], in assay [6], in assay [7] and in [8] was “inactive” throughout. Besides, the Potency result in [9], in assay [10], in assay [11], in assay [12], in assay [13] and in assay [14] was “inactive” throughout. The Potency entry in assay [15] and in assay [17] was “inactive” each time. In addition, the result in assay [4] and in [5] was inactive. Also, in [16], the Potency is 1.14 µM (active).

On to `Cc1cccc(Nc2ccncc2S(=O)(=O)NC(=O)NC(C)C)c1`, for which the Potency result in assay [1], in [2], in assay [3], in [6], in [7] and in assay [8] was “inactive” each time. Moreover, the Potency result in [9], in [10], in assay [11], in assay [12], in assay [13] and in [14] was “inactive” each time. For the same compound, the Potency result in assay [15], in assay [16] and in [17] was “inactive” in each case. For the same compound, the result in assay [4] and in [5] was inactive.

In the case of `CCOc1cc(N)c(Cl)cc1C(=O)NCC1CN(Cc2ccc(F)cc2)CCO1` (stereo not drawn), the Potency entry in assay [1], in [2], in [3], in assay [6], in assay [7] and in assay [8] was “inactive” each time. For the same compound, the Potency entry in assay [9], in [10], in assay [11], in [12], in [13] and in [14] was “inactive” in each case. Besides, the Potency result in [16] was “inactive”. Also, the outcome in [4] and in assay [5] was inactive.

Consider `C[C@H]1C[C@H]2[C@@H]3CCC4=CC(=O)C=C[C@]4(C)[C@@]3(F)[C@@H](O)C[C@]2(C)[C@@]1(O)C(=O)COP(=O)(O)O`, for which the Potency result in assay [1], in assay [2], in assay [3], in [6], in assay [7] and in assay [8] was “inactive” in each case. For the same compound, the Potency entry in [9], in assay [10], in [11], in assay [12], in [13] and in [14] was “inactive” each time. Further, the Potency result in assay [15], in assay [16] and in assay [17] was “inactive” throughout. The outcome in [4] and in assay [5] was inactive.

The values above are taken from PubChem BioAssay (Tox21).
